Activity calls are given as the source filed them. How the source made its calls: active means hit-call score of the fitted dose curve at least 0.9, where 1 is the maximum; inactive means score below 0.9.
Key:
[1] = read-out: Interleukin-1 alpha (IL1a), IL1A (gene 3552); experiment: BSK_KF3CT_IL1a: BioMAP Diversity Plus: KF3CT Assay for Interleukin-1 alpha (IL1a) Biomarker Activity (AID 2283070); conditions: primary human keratinocytes with fibroblasts; actives raise or lower the signal
Outline: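 Human keratinocyte plus foreskin fibroblast primary co-culture, sampled 24 h after chemical dosing. IL-1a measured by ELISA; responses fitted bidirectionally against DMSO baseline (negative control), so gain or loss of signal both count.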

[2] = read-out: TIMP metallopeptidase inhibitor 2 (TIMP2), TIMP2 (gene 7077); experiment: BSK_KF3CT_TIMP2: BioMAP Diversity Plus: KF3CT Assay for TIMP metallopeptidase inhibitor 2 (TIMP2) Biomarker Activity (AID 2283071); conditions: primary human keratinocytes with fibroblasts; actives raise or lower the signal
Outline: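 Keratinocyte–fibroblast co-culture, 24 h exposure; TIMP-2 ELISA, DMSO-normalised bidirectional fit. Parallel SRB (0.1%, TCA-fixed, 560 nm) total-protein staining gauges cytotoxicity.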

[3] = read-out: Transforming growth factor beta 1 (TGFb1), TGFB1 (gene 7040); experiment: BSK_KF3CT_TGFb1: BioMAP Diversity Plus: KF3CT Assay for Transforming growth factor beta 1 (TGFb1) Biomarker Activity (AID 2283072); conditions: primary human keratinocytes with fibroblasts; actives raise or lower the signal
Outline: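 Signal changes in either direction, relative to DMSO, define activity here. TGF-b1 is read by ELISA from a human keratinocyte-fibroblast co-culture 24 h post-dose.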

[4] = read-out: C-C motif chemokine 2 (Homo sapiens) (UniProt P13500); experiment: BSK_KF3CT_MCP1: BioMAP Diversity Plus: KF3CT Assay for Monocyte Chemoattractant Protein 1 (MCP1/CCL2) Biomarker Activity (AID 2283073); conditions: primary human keratinocytes with fibroblasts; actives raise or lower the signal
Outline: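 Human keratinocyte–foreskin fibroblast co-culture; MCP-1 measured by ELISA 24 h after dosing. Bidirectional fit vs DMSO; cytotoxicity tracked by SRB total protein in parallel cultures.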

[5] = read-out: Matrix Metallopeptidase 9 (MMP9), MMP9 (gene 4318); experiment: BSK_KF3CT_MMP9: BioMAP Diversity Plus: KF3CT Assay for Matrix Metallopeptidase 9 (MMP9) Biomarker Activity (AID 2283074); conditions: primary human keratinocytes with fibroblasts; actives raise or lower the signal;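 on AC50: MMP9 protein level quantified by ELISA in the co-culture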
Outline: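 Keratinocyte plus foreskin fibroblast human primary skin co-culture was dosed with chemical and MMP-9 was quantified by ELISA 24 h later. Bidirectional curve fitting used DMSO as negative control and activity baseline.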

[6] = read-out: urokinase plasminogen activator (uPA), PLAU (gene 5328); experiment: BSK_KF3CT_uPA: BioMAP Diversity Plus: KF3CT Assay for urokinase plasminogen activator (uPA) Biomarker Activity (AID 2283075); conditions: primary human keratinocytes with fibroblasts; actives raise or lower the signal
Outline: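 Human keratinocyte plus foreskin fibroblast primary co-culture exposed to chemical for 24 h. uPA levels were quantified by ELISA, and activity was fitted bidirectionally against a DMSO negative-control baseline.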

[7] = read-out: E-selectin (Homo sapiens) (UniProt P16581); experiment: BSK_LPS_Eselectin: BioMAP Diversity Plus: LPS Assay for Eselectin Biomarker Activity (AID 2283077); conditions: primary human HUVEC with PBMC; actives raise or lower the signal
Outline: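 Human umbilical vein endothelial cells co-cultured with PBMC under LPS stimulation; cell-surface E-selectin measured by ELISA 24 h after dosing. Change in either direction versus DMSO, with SRB total-protein staining in parallel cultures for cytotoxicity.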

[8] = read-out: Interleukin-8 (IL8), CXCL8 (gene 3576); experiment: BSK_LPS_IL8: BioMAP Diversity Plus: LPS Assay for Interleukin-8 (IL8) Biomarker Activity (AID 2283078); conditions: primary human HUVEC with PBMC; actives raise or lower the signal
Outline: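 Human umbilical vein endothelial cells co-cultured with PBMC, LPS-stimulated, exposed to compound for 24 h. IL-8 quantified by ELISA; fitted in both directions against DMSO, with SRB total-protein staining of parallel cultures for cytotoxicity.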

[9] = BSK_LPS_SRB: Viability Assessment in the BioMAP Diversity Plus: LPS Assay (AID 2283079); conditions: primary human HUVEC with PBMC;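 further: total protein by sulforhodamine B absorbance as a cytotoxicity measure; measured one day after compound addition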
Outline: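 Co-culture of human umbilical vein endothelial cells and PBMC, read 24 h after dosing. Total protein by 0.1% SRB staining after 10% TCA fixation, absorbance at 560 nm; bidirectional fit against DMSO.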

[10] = read-out: Interleukin-1 alpha (IL1a), IL1A (gene 3552); experiment: BSK_LPS_IL1a: BioMAP Diversity Plus: LPS Assay for Interleukin-1 alpha (IL1a) Biomarker Activity (AID 2283080); conditions: primary human HUVEC with PBMC; actives raise or lower the signal
Outline: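 Human umbilical vein endothelial cells co-cultured with PBMC and stimulated with LPS; IL-1a measured by ELISA 24 h after dosing. Bidirectional fitting against DMSO; cytotoxicity checked by SRB staining in parallel cultures.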

[11] = read-out: Monocyte Chemoattractant Protein-1 (MCP1), CCL2 (gene 6347); experiment: BSK_LPS_MCP1: BioMAP Diversity Plus: LPS Assay for Monocyte Chemoattractant Protein-1 (MCP1) Biomarker Activity (AID 2283081); conditions: primary human HUVEC with PBMC; actives raise or lower the signal;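 on AC50: secreted MCP-1 protein quantified by ELISA in culture supernatant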
Outline: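 Human umbilical vein endothelial cells co-cultured with PBMC, LPS-stimulated; secreted MCP-1 measured by ELISA 24 h after compound addition. Bidirectional curve fitting against DMSO baseline; SRB total-protein staining in parallel cultures for cytotoxicity.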

[12] = BSK_LPS_PGE2: BioMAP Diversity Plus: LPS Assay for Prostaglandin E2 (PGE2) Biomarker Activity (AID 2283082); conditions: primary human HUVEC with PBMC; actives raise or lower the signal;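 on AC50: secreted prostaglandin E2 measured by ELISA in LPS-stimulated co-culture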
Outline: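 Endpoint derived from bidirectional curve fitting versus DMSO of ELISA-measured PGE2 in LPS-stimulated human primary vascular co-culture (HUVEC with PBMC) harvested at 24 h.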

[13] = read-out: Macrophage colony-stimulating factor (MCSF), CSF1 (gene 1435); experiment: BSK_LPS_MCSF: BioMAP Diversity Plus: LPS Assay for Macrophage colony-stimulating factor (MCSF) Biomarker Activity (AID 2283083); conditions: primary human HUVEC with PBMC; actives raise or lower the signal
Outline: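 HUVEC–PBMC co-culture, M-CSF measured by ELISA 24 h after chemical dosing. Fitted in both directions relative to DMSO as negative control; overt cytotoxicity assessed by SRB total-protein staining in parallel cultures.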

[14] = read-out: Tissue Factor, F3 (gene 2152); experiment: BSK_LPS_TissueFactor: BioMAP Diversity Plus: LPS Assay for Tissue Factor Biomarker Activity (AID 2283084); conditions: primary human HUVEC with PBMC; actives raise or lower the signal
Outline: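 Human umbilical vein endothelial cells co-cultured with PBMC were dosed with compound. Cell-surface CD142 was measured by ELISA 24 h later. Activity was fitted bidirectionally against DMSO, with SRB total-protein staining in parallel cultures for cytotoxicity.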

[15] = read-out: Tumor necrosis factor (Homo sapiens) (UniProt P01375); experiment: BSK_LPS_TNFa: BioMAP Diversity Plus: LPS Assay for Tumour Necrosis Factor alpha (TNFa) Biomarker Activity (AID 2283085); conditions: primary human HUVEC with PBMC; actives raise or lower the signal;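 on AC50: TNFa protein level quantified by ELISA in the co-culture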
Outline: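 Primary human vascular co-culture of HUVEC and PBMC; TNFa ELISA 24 h after treatment, analysed as increase or decrease relative to DMSO control.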

[16] = read-out: Vascular cell adhesion molecule 1 (VCAM1), VCAM1 (gene 7412); experiment: BSK_LPS_VCAM1: BioMAP Diversity Plus: LPS Assay for Vascular cell adhesion molecule 1 (VCAM1) Biomarker Activity (AID 2283086); conditions: primary human HUVEC with PBMC; actives raise or lower the signal
Outline: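 Primary human vascular co-culture (umbilical vein endothelium plus PBMC) stimulated with LPS received chemical; 24 h later VCAM-1 was read by ELISA. Overt cytotoxicity was assessed by sulforhodamine B staining of parallel cultures at the same time point.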

CD38, CD38 (gene 952) = experiment: BSK_SAg_CD38: BioMAP Diversity Plus: SAg Assay for CD38 Biomarker Activity (AID 2283087); conditions: primary human HUVEC with PBMC; actives raise or lower the signal
Outline: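 Fluorescence ELISA of cell-surface CD38 served as the read-out, with either increase or decrease fitted against DMSO controls. Cells were a human umbilical vein endothelium plus PBMC co-culture under SEB/TSST-1 stimulation, measured 24 h after dosing.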

CD40, CD40 (gene 958) [17] = experiment: BSK_SAg_CD40: BioMAP Diversity Plus: SAg Assay for CD40 Biomarker Activity (AID 2283088); conditions: primary human HUVEC with PBMC; actives raise or lower the signal
Outline: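 HUVEC plus PBMC co-culture, superantigen-activated, with CD40 read by ELISA 24 h after dosing. Curves fitted in both directions against DMSO. Overt cytotoxicity checked by parallel SRB total-protein staining.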

CD69, CD69 (gene 969) = experiment: BSK_SAg_CD69: BioMAP Diversity Plus: SAg Assay for CD69 Biomarker Activity (AID 2283089); conditions: primary human HUVEC with PBMC; actives raise or lower the signal;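 on AC50: cell surface CD69 protein quantified by ELISA with fluorescence detection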
Outline: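 Primary human vascular co-culture (umbilical vein endothelium with peripheral blood mononuclear cells) exposed to test chemical for 24 h. CD69 levels quantified by fluorescence ELISA; DMSO served as negative control for bidirectional fitting.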

CD40, CD40 (gene 958) [18] = experiment: BSK_LPS_CD40: BioMAP Diversity Plus: LPS Assay for CD40 Biomarker Activity (AID 2283076); conditions: primary human HUVEC with PBMC; actives raise or lower the signal
Outline: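 HUVEC plus PBMC co-culture stimulated with LPS; CD40 quantified by ELISA 24 h after compound dosing. Fitting was bidirectional relative to DMSO. SRB staining of parallel cultures flagged overt cytotoxicity.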

Measured: AC50

Tumor necrosis factor (Homo sapiens), sequence (P01375 whole entry, looked up): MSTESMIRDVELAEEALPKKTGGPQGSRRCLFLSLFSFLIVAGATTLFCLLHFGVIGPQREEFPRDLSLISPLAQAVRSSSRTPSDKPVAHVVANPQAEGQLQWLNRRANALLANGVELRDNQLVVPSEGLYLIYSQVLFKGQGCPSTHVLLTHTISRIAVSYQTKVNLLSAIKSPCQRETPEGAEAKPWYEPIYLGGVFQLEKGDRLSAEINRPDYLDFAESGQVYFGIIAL
E-selectin (Homo sapiens), sequence (P16581 whole entry, looked up): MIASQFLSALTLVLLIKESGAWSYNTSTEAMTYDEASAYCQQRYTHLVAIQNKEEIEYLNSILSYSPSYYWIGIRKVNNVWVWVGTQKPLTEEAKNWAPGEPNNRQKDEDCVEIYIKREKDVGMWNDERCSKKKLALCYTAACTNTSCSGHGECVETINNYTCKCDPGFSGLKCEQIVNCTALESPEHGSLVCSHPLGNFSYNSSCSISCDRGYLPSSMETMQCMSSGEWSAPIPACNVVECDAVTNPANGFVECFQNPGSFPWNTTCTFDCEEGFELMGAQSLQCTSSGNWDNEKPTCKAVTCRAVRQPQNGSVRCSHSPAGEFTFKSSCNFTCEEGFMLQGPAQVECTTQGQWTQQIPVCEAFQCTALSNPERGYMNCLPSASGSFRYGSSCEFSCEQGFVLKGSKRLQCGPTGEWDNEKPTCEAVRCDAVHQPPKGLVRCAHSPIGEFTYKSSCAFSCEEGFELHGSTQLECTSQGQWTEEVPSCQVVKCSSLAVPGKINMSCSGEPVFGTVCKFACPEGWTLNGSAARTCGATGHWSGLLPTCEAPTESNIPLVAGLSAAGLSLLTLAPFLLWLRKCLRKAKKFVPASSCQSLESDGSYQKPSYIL

CCCCOC(=O)C(C)Oc1ccc(Oc2ccc(C(F)(F)F)cn2)cc1 (centres undefined)
not listed: CD40, CD40 (gene 958) [18]
inactive: all other assays above

CCCN(CCC)c1c([N+](=O)[O-])cc(C(F)(F)F)c(N)c1[N+](=O)[O-]
active: [1] 31.3 µM | [2] 30.6 µM | [3] 32.1 µM | [4] 30.5 µM | [5] 33.6 µM | [6] 37.3 µM | [9] 13.8 µM | [13] 20 µM | [15] 30.2 µM | [16] 30.7 µM | CD40, CD40 (gene 958) [17] 28.9 µM
inactive: CD40, CD40 (gene 958) [18] | [7] | [8] | [10] | [11] | [12] | [14] | CD38, CD38 (gene 952) | CD69, CD69 (gene 969)

CCOC(=O)c1ccc(O)cc1
inactive: all assays above

C#CCOC(=O)[C@@H](C)Oc1ccc(Oc2ncc(Cl)cc2F)cc1
not listed: CD40, CD40 (gene 958) [18]
inactive: all other assays above

CC(C)(C)[C@@H](O)[C@@H](Cc1ccc(Cl)cc1)n1cncn1
active: [10] 3.97 µM
not listed: CD40, CD40 (gene 958) [18]
inactive: all other assays above

Oc1ccc(C(c2ccc(O)cc2)C(Cl)(Cl)Cl)cc1
active: [1] 32.9 µM | [2] 20.7 µM | [4] 20 µM | [5] 24.6 µM | [6] 31.8 µM | CD40, CD40 (gene 958) [18] 24.9 µM | [8] 14.9 µM | [9] 17 µM | [10] 24.8 µM | [11] 33.9 µM | [12] 29.3 µM | [13] 20 µM | [14] 37 µM | [15] 4.66 µM | [16] 17.9 µM | CD38, CD38 (gene 952) 27.4 µM | CD40, CD40 (gene 958) [17] 24.4 µM | CD69, CD69 (gene 969) 20 µM
inactive: [3]

CCCCC(CC)CN1C(=O)C2C3C=CC(C3)C2C1=O (centres undefined)
active: [9] 3.97 µM | [13] 15.5 µM | [15] 0.237 µM | [16] 20 µM | CD38, CD38 (gene 952) 26.3 µM | CD69, CD69 (gene 969) 20 µM
not listed: CD40, CD40 (gene 958) [17] | CD40, CD40 (gene 958) [18]
inactive: all other assays above

C#C[C@]1(O)CC[C@H]2[C@@H]3CCC4=CC(=O)CC[C@@H]4[C@H]3CC[C@@]21CC
active: [12] 2.43 µM | [13] 14.5 µM
not listed: CD40, CD40 (gene 958) [18]
inactive: all other assays above

CSC(=O)c1cccc2nnsc12
active: [15] 4.96 µM
not listed: CD40, CD40 (gene 958) [18]
inactive: all other assays above

CCOC(=O)COc1cc(-n2ncc(C(F)(F)F)c(C)c2=O)c(F)cc1Cl
not listed: CD40, CD40 (gene 958) [18]
inactive: all other assays above

CC1(C)C(C=C(Cl)Cl)C1C(=O)OCc1cccc(Oc2ccccc2)c1 (centres undefined)
active: [8] 10 µM | [9] 6.14 µM | [12] 4.13 µM | [13] 4.63 µM | CD69, CD69 (gene 969) 14.7 µM
not listed: CD40, CD40 (gene 958) [18]
inactive: all other assays above

C[C@]12CC[C@@H]3c4ccc(O)cc4C[C@@H](CCCCCCCCCS(=O)CCCC(F)(F)C(F)(F)F)[C@H]3[C@@H]1CC[C@@H]2O (some centres undefined)
not listed: CD40, CD40 (gene 958) [18]
inactive: all other assays above
